Here are results for 10 compounds from PubChem BioAssay (EPA / NIEHS).

Structures are written as SMILES. “And” between values parts separate entries of the source, which are not always exact repeats. Identical values can stand only once. Inconclusive results are not listed. The source holds several records for some structures; these can differ, active in one and inactive in another. The source made the active and inactive calls. Rule for the calls: active = hit-call score of the fitted dose curve at least 0.9, where 1 is the maximum; inconclusive = response in the unintended direction; inactive = score below 0.9.

Nuclear receptor subfamily 1 group I member 2 (Mus musculus), sequence (O54915 whole entry, looked up): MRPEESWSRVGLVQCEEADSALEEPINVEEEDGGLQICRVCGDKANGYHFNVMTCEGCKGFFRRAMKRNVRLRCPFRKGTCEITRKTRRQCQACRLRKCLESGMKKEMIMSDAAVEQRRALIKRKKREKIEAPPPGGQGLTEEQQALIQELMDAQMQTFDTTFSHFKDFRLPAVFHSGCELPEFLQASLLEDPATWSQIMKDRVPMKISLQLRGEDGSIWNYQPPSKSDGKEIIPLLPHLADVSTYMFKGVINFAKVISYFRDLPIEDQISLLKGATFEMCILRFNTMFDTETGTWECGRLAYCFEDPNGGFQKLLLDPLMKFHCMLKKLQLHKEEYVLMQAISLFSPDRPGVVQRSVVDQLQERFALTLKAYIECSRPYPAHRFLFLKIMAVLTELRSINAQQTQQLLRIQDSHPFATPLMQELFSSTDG

The test deals with Nuclear receptor subfamily 1 group I member 2 (Mus musculus) (UniProt O54915). Put plainly: ATG_mPXR_XSP2: Attagene TRANS-FACTORIAL Multi-Species (XSP1) HepG2 Assay for mouse Pregnane X Receptor (PXR) (AID 2283831). Here is the method:
ATG_XSP2_multi-species_TRANS is a cell-based, multiplexed assay created by modifying the existing Attagene TRANS-FACTORIAL system to include a panel of nuclear receptors from some or all the following species: human (Homo sapiens), mouse (Mus musculus), frog (Xenopus laevis), zebrafish (Danio rerio), chicken (Gallus gallus), and turtle (Chrysemys picta). The ECOTOX-FACTORIAL format uses HepG2, a human liver cell line, with measurements taken at 24 hours after chemical dosing in a 24-well plate. Xsp2 included 3 nM 6-alpha-fluorotestosterone and 1.5 nM norgestrel to stimulate the androgen receptor.ATG_mPXR_XSP2 is one of 29 assay components measured or calculated from the ATG_XSP2_multi-species_TRANS assay. It is designed to make measurements of mRNA induction, a form of inducible reporter, as detected with fluorescence intensity signals by Reverse transcription polymerase chain reaction (RT-PCR) and Capillary electrophoresis technology.The assay endpoint ATG_mPXR_XSP2 was analyzed in the positive analysis fitting direction relative to DMSO as the negative control and baseline of activity. Using a type of inducible reporter, measures of mRNA for gain-of-signal activity can be used to understand the reporter gene at the transcription factor-level as they relate to the gene PXR. Furthermore, this assay endpoint can be referred to as a primary readout, because this assay has produced multiple assay endpoints where this one serves a reporter gene function. To generalize the intended target to other relatable targets, this assay endpoint is annotated to the nuclear receptor intended target family, where the subfamily is non-steroidal.
Human liver HepG2 cells are transiently transfected with multiple reporter transcription units (MRTUs) in 6-well plates using FuGene 6 reagent (Roche; 3 ml FuGene/1 mg DNA). The MRTU constructs are regulated by a cis-regulating element (promoter). […] A major difference between the CIS and TRANS system is that in CIS activities of endogenous TFs are measured, whereas the TRANS assay evaluates changes in activities of exogenous, chimeric NR-Gal4 proteins. […] At the end of 24 hour incubation, total RNA was isolated using TriZol reagent (Invitrogen). The isolated RNA is then reverse-transcribed using oligo(dT) primer and Mo-MLV reverse transcriptase (Invitrogen) with DNAse I (Ambion) treatment for 30 min. The one-tenth of the produced cDNA was amplified by PCR using Taq DNA polymerase (Invitrogen) and two reporter sequence-specific primers. The PCR products were fluorescently labeled by primer extension with 6-arboxyfluorescein (6-FAM) 5'-labeled reporter sequence-specific primer (2 min at 95 C, 20 s at 68 C and 10 min at 72 C) and these products were digested with 5U of HpaI (New England Biolabs) for 2h at 37 C. The fragments were purified using Qiaquick PCR columns (Qiagen), analyzed on an ABI 3130xL genetic analyzer (Applied Biosystems) with peak positions identified by using a set of X-rhodamine (ROX)-labeled MapMarker1000 molecular weight standards (BioVentures). The raw capillary electrophoresis data was processed using Attagraph software (Attagene).
For the compound `CCCCCCCCCCCCc1ccc(O)cc1`, the half-maximal activity concentration (AC50) was 0.259 µM (active).

With `N#Cc1ccc(C2CCCc3cncn32)cc1` (stereo not drawn), the compound was classed as inactive. `COc1ccc(-c2coc3cc(O)cc(O)c3c2=O)cc1`: the concentration at half-maximal activity (AC50) is 2.51 µM (active) and the compound was called inactive. In the same order, the values of `CC(CCC(=O)O)(c1ccc(O)cc1)c1ccc(O)cc1` are 100 µM (active) and “inactive”. As to `O=C(O)/C=C/c1ccccc1`, the compound was classed as inactive. Turning to `Oc1ccccc1Cc1ccccc1O`, the compound was called inactive and the half-maximal activity concentration (AC50) was 26.3 µM (active). On to `COc1ccc(C(=O)c2ccccc2)c(O)c1`, for which the concentration at half-maximal activity (AC50) was 26.7 µM (active). For the compound `Oc1ccc(-c2ccccc2)c(Cl)c1`, the compound was classed as inactive. `C=C1C[C@H]2[C@@H]3C=C(C)C4=CC(=O)CC[C@]4(C)[C@H]3CC[C@]2(C)[C@@]1(OC(C)=O)C(C)=O`: the AC50 was 931 nM (active) and 619 nM (active). Same read-out and setting: under `CC(C)(C)NC(=O)[C@H]1CC[C@H]2[C@@H]3CC[C@H]4NC(=O)C=C[C@]4(C)[C@H]3CC[C@]12C` stands 2.09 µM (active).
